# From PubChem
# Mm-Cpn inhibitor = blocks the Methanococcus maripaludis chaperonin Mm-Cpn; 0.031% of 330,000 active; purified Mm-Cpn ATPase, ADP Transcreener TR-FRET; Potency, µM (series often up to 76.9 µM), inactives show at the top dose activity, negative = inhibition, usual class: inhibitors; note: potency is the fitted concentration of half-maximal effect; nearly all actives have a fitted effect of over 80% in size
#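 ATP (10 uM final) was added to archaeal chaperonin (25 nM final) after 10 min exposure to test compound at 37°C; after 30 min further incubation, ADP was detected by competitive TR-FRET.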
# Sfp inh = Sfp phosphopantetheinyl transferase inhibition | 3.5% of 310,000 active | Biochemical Sfp PPTase activity, qHTS | Potency, µM, without a hit: largest response in the series, negative = inhibition, usual class: inhibitors | Q9F4F7;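 note: the enzyme is Sfp with the accession as filed and its product quenches rhodamine fluorescence; potency is the fitted concentration of half-maximal effect; 0% = enzyme reaction without inhibitor and -100% = no enzyme wells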
#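 With Hepes-Na pH 7.6 buffer containing 10 mM MgCl2, Sfp (15 nM) modified BHQ-2-YbbR (12.5 uM) using rhodamine-CoA (5 uM). Two reads 30 minutes apart at 525/598 nm yielded each well's rate.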
# CCT chaperon mod = cytosolic chaperonin activity modulation | activity change, % (test concentration not listed), hits read low | AID 651819 | 0.3% of 360,000 active | purified chaperonin ATPase assay, HTRF ADP detection, 30 min; in the data active = activity change below about -30%
#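 Enzyme 40 or 20 nM (batch-dependent) in Tris pH 7.4/KCl/MgCl2/DTT; cpd 76 uM single point; ATP 10 uM; 30 min 37 °C; Transcreener ADP HTRF detection, 30 min RT; ratio 665/615.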
# PLK1 PBD inh = PLK1 (human) polo-box domain binding inhibition; Potency, µM, for inactives: max response, negative = inhibition, most hits filed as inhibitors; 2.8% of 360,000 active; P53350; Plk1 PBD binding of FITC phosphopeptide, fluorescence polarization; note: potency is the fitted concentration of half-maximal effect; series mostly up to about 57 µM; nearly all actives have a fitted effect of over 65% in size
# VDR inhibitor = vitamin D3 receptor (human) inhibition | VDR-SRC2-3 peptide fluorescence polarization, 2 h | Potency, µM, without a hit: max response, negative = inhibition, most hits filed as inhibitors | 0.93% of 400,000 active; note: potency is the fitted concentration of half-maximal effect
#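 After 23 nl compound addition and a short centrifugation, plates sat for 2 hours at ambient temperature; polarization of fluorescence then indicated loss of VDR binding to peptide SRC2-3.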
# G9a inh = G9a (human) methyltransferase inhibition; Q96KQ7; G9a H3K9 monomethylation, AlphaScreen, 2 h; Potency, µM (series often up to 102 µM), for the others: at the top dose activity, negative = inhibition, usual class: inhibitors; 8.8% of 350,000 active; note: potency is the fitted concentration of half-maximal effect; nearly all actives have a fitted effect of over 75% in size
# Target sequence (Q96KQ7 913-1193 limits assumed): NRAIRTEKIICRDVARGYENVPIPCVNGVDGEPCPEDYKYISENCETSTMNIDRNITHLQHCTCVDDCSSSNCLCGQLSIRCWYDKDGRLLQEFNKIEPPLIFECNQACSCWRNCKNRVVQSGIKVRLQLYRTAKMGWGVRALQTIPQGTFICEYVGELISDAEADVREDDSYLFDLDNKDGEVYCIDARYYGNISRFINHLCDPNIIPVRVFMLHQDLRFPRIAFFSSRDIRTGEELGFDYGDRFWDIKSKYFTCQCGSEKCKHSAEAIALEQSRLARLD
#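 Methyltransferase reactions run at room temperature for 2 h (20 nM enzyme, 500 nM biotin-H3K9 peptide, 20 uM SAM) after a 15 min compound preincubation; product detected by AlphaScreen beads and anti-H3K9me1 antibody.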
# The depositor's hits bear a star; ? = inconclusive; / = not tested or not shown; [ ] = another dose, or the depositor's remark. Hits are enriched below; roughly 10% of the tested compounds scored in any of these assays. Unless noted, calls come from the whole dose curve; as a rule, active = well fitted curve in the direction sought with a large enough effect; inconclusive = small, poorly fitted or top-dose-only effect, or another doubt; inactive = no such curve, though single readings can be large; an effect the other way counts as inactive or inconclusive. Unless noted, % is set by controls: 0 for no effect and ±100 for the full control effect.
SMILES,Mm-Cpn inhibitor,Sfp inh,CCT chaperon mod,PLK1 PBD inh,VDR inhibitor,G9a inh
CCOC(=O)/C(=C\c1c[nH]c2ccccc12)NC(C)=O,-1.7%,3.5%,-0.9,21.2µM*,?,1.6%[59 µM]
CSCCC(NC(N)=O)C(=O)Nc1cccc(S(=O)(=O)N2CCOCC2)c1 (configuration not stated),1.2%,15.0%,2.6,0.1%,-4.3%,-6.9%
COc1cccc(Nc2nnc(SCc3cc([N+](=O)[O-])cc4c3OCOC4)s2)c1,3.3%,15.8%,-4.8,-8.7%,7.7%,?
CC(=O)N1CCc2cc(CNC(=O)Nc3cc(Cl)ccc3C)ccc21,/,/,/,/,9.1%,-6.2%[59 µM]
CN(Cc1cnccn1)C(=O)CC1C(=O)NCCN1Cc1cccc(Oc2ccccc2)c1 (configuration not stated),3.2%,20.4%,-1.7,-15.7%,-22.5%,50.1µM*
